Data from PubChem BioAssay (EPA / NIEHS).
Active and inactive are the calls of the source. The calls were made as follows: active = hit-call score of the fitted dose curve at least 0.9, where 1 is the maximum; inactive = score below 0.9.

Experiments:
[1] = read-out: Human Leukocyte Antigen - DR isotype (HLADR), HLA-DRA (gene 3122); experiment: BSK_CASM3C_HLADR: BioMAP Diversity Plus: CASM3C Assay for Human Leukocyte Antigen - DR isotype (HLADR) Biomarker Activity (AID 2283043); details: primary human coronary artery smooth muscle cells; actives raise or lower the signal;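 also: cell-surface HLA-DR protein level quantified by ELISA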
[2] = read-out: Macrophage colony-stimulating factor (MCSF), CSF1 (gene 1435); experiment: BSK_CASM3C_MCSF: BioMAP Diversity Plus: CASM3C Assay for Macrophage colony-stimulating factor (MCSF) Biomarker Activity (AID 2283044); details: primary human coronary artery smooth muscle cells; actives raise or lower the signal;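 also: M-CSF protein amount quantified by ELISA after 24 h exposure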
[3] = read-out: Low-density lipoprotein receptor (LDLR), LDLR (gene 3949); experiment: BSK_CASM3C_LDLR: BioMAP Diversity Plus: CASM3C Assay for Low-density lipoprotein receptor (LDLR) Biomarker Activity (AID 2283045); details: primary human coronary artery smooth muscle cells; actives raise or lower the signal;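 also: LDLR protein level on the cell surface quantified by ELISA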
[4] = read-out: Monocyte Chemoattractant Protein-1 (MCP1), CCL2 (gene 6347); experiment: BSK_CASM3C_MCP1: BioMAP Diversity Plus: CASM3C Assay for Monocyte Chemoattractant Protein-1 (MCP1) Biomarker Activity (AID 2283046); details: primary human coronary artery smooth muscle cells; actives raise or lower the signal;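 also: MCP-1 level quantified by ELISA 24 h after dosing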
[5] = BSK_CASM3C_Proliferation: Cell Proliferation Assessment in the BioMAP Diversity Plus: CASM3C Assay (AID 2283047); details: primary human coronary artery smooth muscle cells;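 also: sulforhodamine B total protein stain as relative cell number at 560 nm; sub-confluent cells exposed 48 h before staining; fitted both ways against DMSO so gain or loss of cell number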
[6] = read-out: Monokine induced gamma interferon (MIG), CXCL9 (gene 4283); experiment: BSK_CASM3C_MIG: BioMAP Diversity Plus: CASM3C Assay for Monokine induced gamma interferon (MIG) Biomarker Activity (AID 2283048); details: primary human coronary artery smooth muscle cells; actives raise or lower the signal;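 also: MIG protein level measured by ELISA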
[7] = read-out: serum amyloid A (SAA), SAA1 (gene 6288); experiment: BSK_CASM3C_SAA: BioMAP Diversity Plus: CASM3C Assay for serum amyloid A (SAA) Biomarker Activity (AID 2283049); details: primary human coronary artery smooth muscle cells; actives raise or lower the signal;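 also: SAA protein level quantified by ELISA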
[8] = BSK_CASM3C_SRB: Viability Assessment in the BioMAP Diversity Plus: CASM3C Assay (AID 2283050); details: primary human coronary artery smooth muscle cells;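 also: total protein by SRB staining as cytotoxicity measure in parallel cultures; cells exposed to compound for 24 h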
[9] = read-out: Thrombomodulin, THBD (gene 7056); experiment: BSK_CASM3C_Thrombomodulin: BioMAP Diversity Plus: CASM3C Assay for Thrombomodulin Biomarker Activity (AID 2283051); details: primary human coronary artery smooth muscle cells; actives raise or lower the signal;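 also: thrombomodulin protein level measured by ELISA 24 h after dosing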
[10] = read-out: Tissue Factor, F3 (gene 2152); experiment: BSK_CASM3C_TissueFactor: BioMAP Diversity Plus: CASM3C Assay for Tissue Factor Biomarker Activity (AID 2283052); details: primary human coronary artery smooth muscle cells; actives raise or lower the signal;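 also: cell surface tissue factor protein level read by ELISA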
[11] = read-out: Interferon-gamma inducible Protein 10 (IP10), CXCL10 (gene 3627); experiment: BSK_hDFCGF_IP10: BioMAP Diversity Plus: hDFCGF Assay for Interferon-gamma inducible Protein 10 (IP10) Biomarker Activity (AID 2283053); details: primary human foreskin fibroblasts; actives raise or lower the signal
Method in brief: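 Cells: human dermal foreskin fibroblasts. Exposure: 24 h post-dosing. Detection: IP-10 ELISA, with values expressed against DMSO controls and fitted in both directions.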

[12] = read-out: Urokinase-type plasminogen activator receptor (uPAR), PLAUR (gene 5329); experiment: BSK_CASM3C_uPAR: BioMAP Diversity Plus: CASM3C Assay for Urokinase-type plasminogen activator receptor (uPAR) Biomarker Activity (AID 2283054); details: primary human coronary artery smooth muscle cells; actives raise or lower the signal;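 also: cell-surface uPAR protein level quantified by ELISA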
[13] = read-out: Vascular cell adhesion molecule 1 (VCAM1), VCAM1 (gene 7412); experiment: BSK_CASM3C_VCAM1: BioMAP Diversity Plus: CASM3C Assay for Vascular cell adhesion molecule 1 (VCAM1) Biomarker Activity (AID 2283055); details: primary human coronary artery smooth muscle cells; actives raise or lower the signal;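 also: VCAM-1 protein level quantified by ELISA on the cells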
[14] = read-out: Collagen III, COL3A1 (gene 1281); experiment: BSK_hDFCGF_CollagenIII: BioMAP Diversity Plus: hDFCGF Assay for Collagen III Biomarker Activity (AID 2283056); details: primary human foreskin fibroblasts; actives raise or lower the signal
Method in brief: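 Cells: human foreskin fibroblasts, primary. Dosing followed by 24 h incubation, then ELISA for collagen III. Both increases and decreases scored relative to DMSO.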

[15] = read-out: Epidermal growth factor receptor (EGFR), EGFR (gene 1956); experiment: BSK_hDFCGF_EGFR: BioMAP Diversity Plus: hDFCGF Assay for Epidermal growth factor receptor (EGFR) Biomarker Activity (AID 2283057); details: primary human foreskin fibroblasts; actives raise or lower the signal
Method in brief: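 Dosing human primary skin fibroblasts, then measuring surface EGFR by ELISA at 24 h, gives the endpoint; gains and losses relative to DMSO were fitted in both directions.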

[16] = read-out: Interleukin-8 (IL8), CXCL8 (gene 3576); experiment: BSK_hDFCGF_IL8: BioMAP Diversity Plus: hDFCGF Assay for Interleukin-8 (IL8) Biomarker Activity (AID 2283058); details: primary human foreskin fibroblasts; actives raise or lower the signal
Method in brief: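 IL-8 levels from compound-treated primary human fibroblasts were read by ELISA at 24 h, with DMSO serving as baseline for bidirectional fitting.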

[17] = BSK_hDFCGF_Proliferation: Cell Proliferation Assessment in the BioMAP Diversity Plus: hDFCGF Assay (AID 2283059); details: primary human foreskin fibroblasts;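 also: curves fitted for both rise and fall of signal versus DMSO baseline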
Method in brief: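 Primary human foreskin fibroblasts, sub-confluent; […]; 10% TCA fix, 0.1% SRB stain, A560 total protein. Gain/loss fitted bidirectionally vs DMSO control.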

[18] = read-out: Macrophage colony-stimulating factor (MCSF), CSF1 (gene 1435); experiment: BSK_hDFCGF_MCSF: BioMAP Diversity Plus: hDFCGF Assay for Macrophage colony-stimulating factor (MCSF) Biomarker Activity (AID 2283060); details: primary human foreskin fibroblasts; actives raise or lower the signal
Method in brief: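 M-CSF levels, determined by ELISA, are taken at 24 h after dosing human skin fibroblasts. Responses in either direction are fitted with DMSO serving as the baseline.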

[19] = BSK_hDFCGF_SRB: Viability Assessment in the BioMAP Diversity Plus: hDFCGF Assay (AID 2283061); details: primary human foreskin fibroblasts;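 also: cells exposed to compound for 24 h before the read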
Method in brief: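 Cells were dosed with test chemical, cultured 24 h, fixed with 10% TCA, then stained with 0.1% SRB and read at 560 nm. The fibroblasts were human foreskin primary cells, and DMSO served as baseline.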

[20] = read-out: TIMP metallopeptidase inhibitor 1 (TIMP1), TIMP1 (gene 7076); experiment: BSK_hDFCGF_TIMP1: BioMAP Diversity Plus: hDFCGF Assay for TIMP metallopeptidase inhibitor 1 (TIMP1) Biomarker Activity (AID 2283062); details: primary human foreskin fibroblasts; actives raise or lower the signal
Method in brief: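 Fibroblasts from human foreskin are treated with test chemical and harvested at 24 h. TIMP-1 is quantified by ELISA, and gain or loss of signal is scored against DMSO.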

Measured: AC50

CCCCCCCCCC[N+](C)(C)[O-]
inactive: all assays above

CC(=O)O
active: [17] 31.2 µM
not listed: [18]
inactive: all other assays above

CCCCOC(=O)CCCCC(=O)OCCCC
inactive: all assays above

OCC(O)CO
not listed: [18]
inactive: all other assays above

CC(=O)OCC(COC(C)=O)OC(C)=O
inactive: all assays above

Cc1cn([C@H]2C=C[C@@H](CO)O2)c(=O)[nH]c1=O
not listed: [18]
inactive: all other assays above

O=NO
not listed: [18]
inactive: all other assays above

CC(C)(O)c1ccc(CNC(=O)c2cccnc2Oc2ccc(F)cc2)cc1
active: [1] 2.12 µM
not listed: [18]
inactive: all other assays above

O=C1NC(=O)C(c2ccccc2)(c2ccccc2)N1
not listed: [12] | [18]
inactive: all other assays above

CN(C)C(=O)NC1(c2ccccc2)CCN(CCC[C@]2(c3ccc(Cl)c(Cl)c3)CCCN(C(=O)c3ccccc3)C2)CC1
active: [3] 5 µM | [4] 37 nM | [17] 6.29 µM
not listed: [18]
inactive: all other assays above

C/C=C/C=C/C(=O)O
not listed: [18]
inactive: all other assays above

Cc1cc(Cc2ccc(N)c(C)c2)ccc1N
active: [17] 3.12 µM
not listed: [7]
inactive: all other assays above

OCC(CO)n1cnc(-c2ccc(F)cc2)c1-c1ccnc(Oc2ccccc2)n1
active: [1] 0.408 µM | [2] 759 nM | [13] 2.33 µM
not listed: [18]
inactive: all other assays above

CN(C)CCCN(C)CCCN(C)C
not listed: [18]
inactive: all other assays above

Oc1ccccc1O
active: [1] 10.4 µM | [2] 3970 nM | [5] 7.66 µM | [9] 11 µM | [11] 14.1 µM | [13] 5.64 µM | [14] 10.2 µM | [17] 12 µM
not listed: [18]
inactive: all other assays above

CCCCC(CC)COC(=O)CCCCCCCC(=O)OCC(CC)CCCC (stereo not given)
not listed: [18]
inactive: all other assays above

CCOCCOCCO
not listed: [18]
inactive: all other assays above
